Experimental data from a collection of fitness landscapes (doi:10.1016/j.celrep.2020.107928).
Over roughly 81,000 sequences, “one-hybrid fitness for binding parS DNA” has its median near -0.17; the highest 2% begin near 0.51. This excerpt belongs to a sample that is enriched for the highest values.

B1: Caulobacter ParB omega fusion; a variant is named by its letters at X, in order, B8GW30 (parent)
chain: MESVVVGEPGMSEGRRGLGRGLSALLGEVDAAPAQAPGEQLGGSREAPIEILQRNPDQPRRTFREEDLEDLSNSIREKGVLQPILVRPSPDTAGEYQIVAGERAWRAAQRAGLKTVPIMVRELDDLAVLEIGIIENVQRADLNVLEEALSYKVLMEKFERTQENIAQTIGKSXSHVANXMRLLXLPDEVQSYLVSGELTAXHARAIAAAADPVALAKQIIEGGLSVRETEALARKAPNLSAGKSKGGRPPRVKDTDTQALESDLSSVLGLDVSIDHRGSTGTLTITYATLEQLDDLCNRLTRGI

Variants of: B1
Assay: one-hybrid fitness for binding parS DNA (scaled: cognate 1, non-cognate 0); higher = stronger binding
Settings: with parS DNA site
Outline: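 Values were rescaled so that cognate is 1 and non-cognate is 0. Each is a fitness, the log change in a variant's read ratio to wild type from Illumina reads of plasmids before and after selection, with three replicate libraries pooled and variants under 10 reads dropped. Selection of the Caulobacter ParB libraries, four specificity codons randomised, used E. coli USO with a HIS3 reporter, site 19 bp from the promoter, on M9-minus-histidine with 0.1 mM IPTG and 5 mM 3-AT for 48 hours at 37°C.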

Variant | one-hybrid fitness for binding parS DNA
RATD | ≤ 0.2
RATH | 0.255
RATS | 1
RFKP | ≤ 0.2
RFVP | ≤ 0.2
RFVQ | ≤ 0.2
RFVT | 0.614
NFKT | ≤ 0.2
RFKT | 0.902
GMAG | ≤ 0.2
DNQC | ≤ 0.2
KSSE | ≤ 0.2
PNYS | ≤ 0.2
RTAC | 0.98
RTAN | 0.429
RTFC | 0.986
RTFN | 0.436
RTAF | 0.256
RTFD | ≤ 0.2
ITKL | ≤ 0.2
KWHC | ≤ 0.2
QGYA | ≤ 0.2
RHMK | ≤ 0.2
RHMY | 0.383
RHMG | 0.932
RIMM | 0.377
RIMG | 0.996

Variant | one-hybrid fitness for binding parS DNA
NFMG | ≤ 0.2
DFMG | ≤ 0.2
RKMQ | ≤ 0.2
RKMG | 0.951
RIMR | ≤ 0.2
RKMM | 0.283
RFMG | 0.864
AATS | ≤ 0.2
LNQW | ≤ 0.2
ILSS | ≤ 0.2
QYSS | ≤ 0.2
QVQQ | ≤ 0.2
YRRM | ≤ 0.2
RSMR | ≤ 0.2
RRMR | ≤ 0.2
RAMY | 0.435
RDMG | ≤ 0.2
RSMG | 0.962
RPMG | ≤ 0.2
RCMG | 1.03
RRMM | ≤ 0.2
RAMG | 0.995
RAMK | ≤ 0.2
REMG | ≤ 0.2
RRMG | 0.806
LNGD | ≤ 0.2
WSGR | ≤ 0.2

Variant | one-hybrid fitness for binding parS DNA
IRPG | ≤ 0.2
LHHS | ≤ 0.2
PPPY | ≤ 0.2
RMMH | ≤ 0.2
RMMG | 0.985
RMMQ | 0.215
RLMR | ≤ 0.2
RTMR | ≤ 0.2
RLMY | 0.49
RTMG | 1
RLMG | 1.02
RTMK | ≤ 0.2
MPYE | ≤ 0.2
MAAF | ≤ 0.2
SSTQ | ≤ 0.2
DFFS | ≤ 0.2
VTNA | ≤ 0.2
QCWG | ≤ 0.2
SHRE | ≤ 0.2
RRHI | ≤ 0.2
TAII | ≤ 0.2
LRVW | ≤ 0.2
AKPV | ≤ 0.2
QKYL | ≤ 0.2
RMPY | 0.322
